Assay outcomes: PubChem BioAssay, The Scripps Research Institute Molecular Screening Center
LYPLA2 inh = LYPLA2 (human) inhibition in PME1 counter-screen. recombinant LYPLA2, FP-Rh probe fluorescence polarization. AID 2177. 320,000 tested, 0.38% active. inhibition, % at 5.9 µM. O95372;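 active = inhibition above the screen-wide mean plus 3 SD, limit set per campaign, cut at about 26% in these data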
Target sequence (O95372 whole entry, looked up): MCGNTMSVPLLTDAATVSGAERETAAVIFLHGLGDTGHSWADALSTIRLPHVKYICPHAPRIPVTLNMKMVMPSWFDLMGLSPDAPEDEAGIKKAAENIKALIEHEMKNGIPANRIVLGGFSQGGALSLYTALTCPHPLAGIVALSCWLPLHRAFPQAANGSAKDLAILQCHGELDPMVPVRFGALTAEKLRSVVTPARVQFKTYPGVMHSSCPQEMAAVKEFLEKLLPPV
Fam108B inh = counter-screen for RBBP9 inhibitors: inhibitors of mouse Fam108B; recombinant Fam108B, FP-Rh probe fluorescence polarization; inhibition, % at 9.51 µM; 300,000 tested, 0.33% active;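 active = inhibition above the screen mean inhibition plus 3 SD, computed separately per campaign, cut at about 18% in these data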;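 also: inhibitors lower polarization as less probe binds the enzyme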
PAD4 FP inh = PAD4 (human) enzyme inhibition; inhibition, % at 6.36 µM; 330,000 tested, 0.41% active; Q9UM07; recombinant PAD4, RCA probe fluorescence polarization;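 active = percent inhibition above a cutoff equal to the mean of all tested compounds plus 3 SD, cut at about 15% in these data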
PME-1 inh = blocks human protein phosphatase methylesterase 1. Q9Y570. recombinant PME-1, FP-Rh probe fluorescence polarization. inhibition, % at 5.9 µM. 320,000 tested, 0.53% active. AID 2130;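 active = inhibition above the campaign mean of all compounds plus 3 SD, cut at about 26% in these data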;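 also: competitive labeling of PME-1 active site by serine hydrolase directed probe; inhibitors block probe labeling so polarization falls and inhibition rises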
LYPLA1 counter = counter-screen for PME1 inhibitors: inhibitors of human LYPLA1. 320,000 tested, 0.16% active. O75608. recombinant LYPLA1, FP-Rh probe fluorescence polarization. inhibition, % at 5.9 µM;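 active = inhibition above the mean of all tested compounds plus 3 SD, set per campaign, cut at about 14% in these data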;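 also: inhibitors block serine hydrolase probe labeling of LYPLA1 so polarization falls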
Target sequence (O75608 whole entry, looked up): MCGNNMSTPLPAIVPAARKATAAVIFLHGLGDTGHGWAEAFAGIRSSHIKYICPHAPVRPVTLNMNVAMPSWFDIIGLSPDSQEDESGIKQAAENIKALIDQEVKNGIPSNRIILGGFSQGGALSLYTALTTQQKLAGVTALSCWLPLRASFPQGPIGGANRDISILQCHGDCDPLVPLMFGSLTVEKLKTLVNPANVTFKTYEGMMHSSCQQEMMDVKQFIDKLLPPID
GSTO1 counter = GSTO1 inhibition, counter-screen for RBBP9 inhibitors | recombinant GSTO1, activity-based probe fluorescence polarization | P78417 | AID 1974 | inhibition, % at 5.96 µM | 300,000 tested, 1.1% active;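 active = inhibition above the campaign mean inhibition plus 3 SD, cut at about 35% in these data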
Hits are given with their value. A selection: hits, their analogues and other compounds. The true share with any hit is near 1.8%.

Screening COC(=O)CCCC(=O)NCC1(N(C)Cc2ccccc2)Cc2ccccc2C1 returned LYPLA2 inh inactive, Fam108B inh inactive, PAD4 FP inh inactive, PME-1 inh inactive, LYPLA1 counter inactive and GSTO1 counter inactive.
COc1cc(C(=O)Oc2cccc(Nc3ncnc4ccccc34)c2)cc(OC)c1OC was read as LYPLA2 inh inactive, Fam108B inh inactive, PAD4 FP inh inactive, PME-1 inh inactive, LYPLA1 counter inactive and GSTO1 counter inactive.
COCC(=O)N1CCC(n2nccc2NC(=O)c2ccccc2OC)CC1 was read as LYPLA2 inh inactive, Fam108B inh inactive, PAD4 FP inh inactive, PME-1 inh inactive, LYPLA1 counter inactive and GSTO1 counter inactive.
`O=C(N/N=C/c1ccc(OCc2ccccc2)cc1)c1ccncc1` gave LYPLA2 inh inactive, Fam108B inh inactive, PAD4 FP inh inactive, PME-1 inh inactive, LYPLA1 counter inactive and GSTO1 counter inactive.
CCOc1cc(CNc2ccc(N3CCCCC3)cc2)cc(Br)c1OCC(=O)NC(C)(C)C was read as LYPLA2 inh inactive, Fam108B inh inactive, PAD4 FP inh inactive, PME-1 inh inactive, LYPLA1 counter inactive and GSTO1 counter inactive.
For Nc1c(C(=O)Nc2cccc(C(=O)O)c2)sc2nc3c(cc12)CCCC3 the results were LYPLA2 inh inactive, Fam108B inh inactive, PAD4 FP inh inactive, PME-1 inh 26, LYPLA1 counter inactive and GSTO1 counter inactive.
Cc1c(N2C(=O)c3ccc4c5c(ccc(c35)C2=O)CC4)c(=O)n(-c2ccccc2)n1C was read as LYPLA2 inh inactive, Fam108B inh inactive, PAD4 FP inh inactive, PME-1 inh inactive, LYPLA1 counter inactive and GSTO1 counter 35.6.
Screening CCN(CC(=O)Nc1cccc(S(=O)(=O)N(C)c2ccccc2)c1)Cc1ccccc1 returned LYPLA2 inh inactive, PAD4 FP inh inactive, PME-1 inh inactive and LYPLA1 counter inactive.
For Cc1ccc(NC(=O)COC(=O)c2ccc([N+](=O)[O-])s2)c(C)c1 the results were LYPLA2 inh inactive, Fam108B inh inactive, PAD4 FP inh inactive, PME-1 inh inactive, LYPLA1 counter inactive and GSTO1 counter 35.
Screening NS(=O)(=O)c1ccc(NC(=O)COC(=O)c2ccc([N+](=O)[O-])s2)cc1 returned LYPLA2 inh inactive, Fam108B inh inactive, PAD4 FP inh inactive, PME-1 inh inactive, LYPLA1 counter inactive and GSTO1 counter 44.
O=C(Nc1ccccc1C(=O)O)c1cc(S(=O)(=O)N2CCCCC2)c(Cl)cc1Cl was read as LYPLA2 inh inactive, Fam108B inh inactive, PAD4 FP inh inactive, PME-1 inh inactive, LYPLA1 counter inactive and GSTO1 counter 36.4.
For COc1ccc2[nH]c(=O)c(-c3noc(-c4ccccc4)n3)cc2c1 the results were LYPLA2 inh inactive, Fam108B inh inactive, PAD4 FP inh inactive, PME-1 inh 48.7, LYPLA1 counter inactive and GSTO1 counter inactive.
`C/C(CCCO)=N/Nc1ccc([N+](=O)[O-])cc1[N+](=O)[O-]` gave LYPLA2 inh inactive, Fam108B inh inactive, PAD4 FP inh inactive, PME-1 inh inactive, LYPLA1 counter inactive and GSTO1 counter inactive.
For CCOC(=O)N1CCC2(CC1)C(C#N)=C(N)Oc1n[nH]c(CSc3ccc(C)cc3)c12 the results were LYPLA2 inh inactive, Fam108B inh inactive, PAD4 FP inh inactive, PME-1 inh inactive, LYPLA1 counter inactive and GSTO1 counter 36.
CC1=NN(C(N)=S)C(=O)C1N=Nc1c(C)cc(C)cc1C (stereo unspecified) was read as LYPLA2 inh inactive, Fam108B inh inactive, PAD4 FP inh inactive, PME-1 inh inactive, LYPLA1 counter inactive and GSTO1 counter inactive.
COc1cc2c(cc1OC)-c1cc3ccc4c(c3c[n+]1CC2)OCO4 was read as LYPLA2 inh inactive, Fam108B inh inactive, PAD4 FP inh inactive, PME-1 inh inactive, LYPLA1 counter inactive and GSTO1 counter 42.
ClCc1nnc(-c2ccccc2)o1 was read as LYPLA2 inh inactive, Fam108B inh inactive, PAD4 FP inh inactive, PME-1 inh inactive, LYPLA1 counter inactive and GSTO1 counter 102.
CCOC(=O)C1CCN(C2=NC(=O)/C(=C/c3ccc(OC)c(OC)c3)S2)CC1 was read as LYPLA2 inh inactive, Fam108B inh inactive, PAD4 FP inh inactive, PME-1 inh inactive, LYPLA1 counter inactive and GSTO1 counter inactive.
CCOc1ccc(NS(=O)(=O)c2cc(C(=O)NCCCN3CCCC3=O)ccc2C)cc1 was read as LYPLA2 inh inactive, PAD4 FP inh inactive, PME-1 inh inactive and LYPLA1 counter inactive.
`COC(=O)C(N)Cc1ccc(O)cc1` (stereo unspecified) gave LYPLA2 inh inactive, Fam108B inh inactive, PAD4 FP inh inactive, PME-1 inh inactive, LYPLA1 counter inactive and GSTO1 counter inactive.
Cc1ccc(NC(=O)COC(=O)CCc2c(C)nc3nc(N)nn3c2C)cc1C was read as LYPLA2 inh inactive, PAD4 FP inh inactive, PME-1 inh inactive and LYPLA1 counter inactive.
For O=S(=O)(Nc1ccc(O)c2ccccc12)c1ccc(Br)cc1 the results were LYPLA2 inh inactive, Fam108B inh inactive, PAD4 FP inh 19, PME-1 inh inactive, LYPLA1 counter inactive and GSTO1 counter 61.
For CCC(=O)N1CCN(c2ccc(NC(=O)COc3ccc(C)cc3C)cc2)CC1 the results were LYPLA2 inh inactive, Fam108B inh inactive, PAD4 FP inh inactive, PME-1 inh inactive, LYPLA1 counter inactive and GSTO1 counter inactive.
For CC(C)Cc1nc(SCC(=O)N2CCCC2)c2c(=O)n(C)c(=O)n(C)c2n1 the results were LYPLA2 inh inactive, Fam108B inh inactive, PAD4 FP inh inactive, PME-1 inh inactive, LYPLA1 counter inactive and GSTO1 counter inactive.
`O=[N+]([O-])c1ccc(N/N=C/c2cccc(O)c2O)c(S(=O)(=O)N2CCOCC2)c1` gave LYPLA2 inh inactive, Fam108B inh inactive, PAD4 FP inh inactive, PME-1 inh 31, LYPLA1 counter inactive and GSTO1 counter 46.
O=C(CCC(=O)N1CCOCC1)NCCc1ccccc1 was read as LYPLA2 inh inactive, PAD4 FP inh inactive, PME-1 inh inactive and LYPLA1 counter inactive.
Screening S=C(Nc1ccc(Cl)cc1)Nc1cccc2cnccc12 returned LYPLA2 inh inactive, Fam108B inh inactive, PAD4 FP inh inactive, PME-1 inh inactive, LYPLA1 counter inactive and GSTO1 counter 38.
`CN(C)c1ccc(/C=N/N=C2/NC(=O)/C(=C/c3ccc([N+](=O)[O-])cc3)S2)cc1` gave LYPLA2 inh inactive, Fam108B inh inactive, PAD4 FP inh inactive, PME-1 inh inactive, LYPLA1 counter inactive and GSTO1 counter 49.
CCOC(=O)c1ccc(CNCc2ccccc2)cc1 was read as LYPLA2 inh inactive, Fam108B inh inactive, PAD4 FP inh inactive, PME-1 inh inactive, LYPLA1 counter inactive and GSTO1 counter inactive.
Screening CC(C)(C)OC(=O)NCCCC1=CC2=CC(=O)C(C)(OC(=O)c3ccc(Cl)nc3)C(=O)C2=CO1 (stereo unspecified) returned LYPLA2 inh inactive, Fam108B inh inactive, PAD4 FP inh 25, PME-1 inh inactive, LYPLA1 counter 18 and GSTO1 counter inactive.
`CCCCC(=O)NC(c1ccccc1Cl)c1c(O)ccc2ccccc12` (stereo unspecified) gave LYPLA2 inh inactive, Fam108B inh inactive, PAD4 FP inh inactive, PME-1 inh 45.5, LYPLA1 counter inactive and GSTO1 counter inactive.
